The values that follow come from PubChem BioAssay (NCATS).

Results filed as inconclusive are left out. Where a call stands in place of a potency, no number is given. The source made the active and inactive calls. The call rests on the fitted dose curve; in most records, active means well fitted inhibition curve with a large enough effect; inconclusive means small, poorly fitted or top-dose-only effect; inactive means flat fitted curve, though single readings scatter.

The subject of the assay is CRL-7250. Put plainly: qHTS assay to identify novel small-molecules to repurpose for Merkel cell carcinoma treatment (AID 1296009). Further: nearly all actives have a fitted effect of over 60% in size. The note with it: MCC and control cell lines, CellTiter-Glo viability, 72 h; series mostly up to 92 µM. The gist of the method: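 qHTS format: cells treated with library compounds in DMSO across 8 (NPC) or 11 (MIPE) concentrations. Readout after 72 hr at 37 degree celsius was CellTiter-Glo luminescence.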
(In general: Quantitative high-throughput screening tests each substance at several concentrations.)
For `CCCCCOC(=O)Nc1nc(=O)n(C2O[C@H](C)[C@@H](O)[C@H]2O)cc1F` (stereo partly drawn), the Potency entry is “inactive”.

With `Nc1ncnc2c1ncn2CCNCCCCCO`, the Potency entry was “inactive”.

For the molecule `CC(=O)O[C@@H]1[C@H](O[C@@H]2O[C@@H](CO)[C@H](O)[C@H]2O)[C@@H](O[C@@H]2O[C@@H](C)[C@H](O[C@@H]3OC[C@@H](O)[C@H](O)[C@H]3O)[C@@H](O)[C@H]2O)[C@H](OC(=O)[C@]23CCC(C)(C)C[C@H]2C2=CCC4[C@@]5(C)CC[C@H](O[C@@H]6O[C@H](C(=O)O)[C@@H](O)[C@H](O)[C@H]6O[C@@H]6O[C@H](CO)[C@H](O)[C@H](O)[C@H]6O)[C@@](C)(C=O)C5CC[C@@]4(C)[C@]2(C)CC3)O[C@@H]1C` (stereo partly drawn), the outcome is “inactive [at 9.27 µM]”.

As for `O=C1CC(c2ccc([N+](=O)[O-])cc2)=NN1c1ccccc1`, the Potency entry was “inactive”.

As to `CC/C=C\[C@H](O)[C@H](O)C1=C(C)C(=O)[C@]2(O1)C(=O)N[C@@](O)(C(=O)c1ccccc1)[C@@H]2O`, the Potency entry was “inactive”.

For the molecule `C=C(C)C1CCC2(C(=O)O)CCC3(C(=O)O)C(CCC4C5(C)CCC(O)C(C)(C(=O)O)C5CCC43C)C12` (stereo not drawn), the Potency entry was “inactive”.

In the case of `CCNC(=O)C1CC(F)(c2ccc(CN3CCCC3)c(F)c2)C1` (stereo not drawn), the Potency entry was “inactive”.

Consider `C=C1CC[C@@]2(OC1)O[C@H]1CC3C4CC=C5C[C@@H](O[C@@H]6O[C@@H](C)[C@H](O)[C@@H](O)[C@H]6O)C[C@@H](O[C@@H]6O[C@H](C)[C@H](O)[C@H](O)[C@H]6O[C@@H]6O[C@@H](C)[C@H](O)[C@@H](O)[C@H]6O)[C@]5(C)C4CC[C@]3(C)[C@H]1[C@@H]2C` (stereo partly drawn), for which the outcome is “inactive [at 9.27 µM]”.
